Data published in PubChem BioAssay (Tox21).
Records with an inconclusive call do not appear. Active and inactive are the calls of the source. Unless noted, calls come from the whole dose curve.

Columns and labels:
[1] = Nuclear factor erythroid 2-related factor 2/antioxidant responsive element (Nrf2/ARE) small molecule agonists: qHTS cell viability counter screen in human keratinocytes (AID 1919968; active = well fitted cell-killing curve with a large enough effect in the repeat runs; note: nearly all actives have a fitted effect of over 55% in size)
Outline: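 CellTiter-Fluor fluorescence, read 1 h after reagent, gave viability in the same wells as the ARE-luciferase assay. KeratinoSens cells (1,500/well) had 23 h compound exposure at 37 C/5% CO2 following 5 h plating.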

[2] = Nuclear factor erythroid 2-related factor 2/antioxidant responsive element (Nrf2/ARE) small molecule agonists: luciferase reporter gene qHTS assay in human keratinocytes (AID 1919969); note: nearly all actives have a fitted effect of over 35% in size; note: potency is the fitted concentration of half-maximal effect
[3] = target: Gonadotropin-releasing hormone receptor (Homo sapiens) (UniProt P30968); experiment: Human gonadotropin-releasing hormone receptor (GnRHR) small molecule agonists, calcium flux assay in GnRHR-HEK293 cells (AID 1920063); note: nearly all actives have a fitted effect of over 35% in size
Sequence of Gonadotropin-releasing hormone receptor (Homo sapiens) (P30968 whole entry, looked up): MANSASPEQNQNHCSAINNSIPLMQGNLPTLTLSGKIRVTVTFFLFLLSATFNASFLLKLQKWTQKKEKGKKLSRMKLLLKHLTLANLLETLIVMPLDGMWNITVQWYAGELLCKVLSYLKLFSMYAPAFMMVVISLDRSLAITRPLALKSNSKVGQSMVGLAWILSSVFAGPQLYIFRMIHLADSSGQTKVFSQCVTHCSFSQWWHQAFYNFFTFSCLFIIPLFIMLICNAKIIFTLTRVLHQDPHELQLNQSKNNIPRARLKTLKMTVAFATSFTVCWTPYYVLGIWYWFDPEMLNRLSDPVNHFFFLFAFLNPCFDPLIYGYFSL
Outline: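 Agonist mode: compounds at 15 concentrations, in triplicate, went onto calcium dye-loaded GnRHR-HEK293 cells. Intracellular calcium was then followed as 480/540 nm fluorescence at 1 s intervals over 3 min.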

[4] = p53 small molecule agonists, cell-based qHTS assay with human liver microsomes: qHTS cell viability counter screen (AID 1963579); note: nearly all actives have a fitted effect of over 45% in size
Outline: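 Seed p53RE-bla cells at 4,000 per well; incubate 5 h at 37 C; add compound, human liver microsomes and NADPH; incubate 16 h at 37 C; add CellTiter-Glo; after 30 min at room temperature, read luminescence.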

[5] = p53 small molecule agonists, cell-based qHTS assay with rat liver microsomes: qHTS cell viability counter screen (AID 1963580); note: nearly all actives have a fitted effect of over 45% in size
Outline: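 Rat liver microsome (0.5 mg/mL final) and NADPH (0.5 mg/mL final) co-incubation with compounds for 16 h at 37 C on HCT-116 p53RE-bla cells; cytotoxicity taken from intracellular ATP luminescence.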

[6] = p53 small molecule agonists, cell-based qHTS assay: qHTS cell viability counter screen (AID 1963581); note: nearly all actives have a fitted effect of over 45% in size
Outline: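 Counter screen read by CellTiter-Glo luminescence (ATP content, 30 min at room temperature), run in the same wells as the beta-lactamase reporter read. HCT-116 p53RE-bla cells saw compounds for 16 h at 37 C.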

[7] = target: 5-hydroxytryptamine receptor 2A (Homo sapiens) (UniProt P28223); experiment: 5-hydroxytryptamine receptor 2A (HTR2A) small molecule antagonists, cell-based qHTS assay (AID 1963586); note: nearly all actives have a fitted effect of over 45% in size
Sequence of 5-hydroxytryptamine receptor 2A (Homo sapiens) (P28223 whole entry, looked up): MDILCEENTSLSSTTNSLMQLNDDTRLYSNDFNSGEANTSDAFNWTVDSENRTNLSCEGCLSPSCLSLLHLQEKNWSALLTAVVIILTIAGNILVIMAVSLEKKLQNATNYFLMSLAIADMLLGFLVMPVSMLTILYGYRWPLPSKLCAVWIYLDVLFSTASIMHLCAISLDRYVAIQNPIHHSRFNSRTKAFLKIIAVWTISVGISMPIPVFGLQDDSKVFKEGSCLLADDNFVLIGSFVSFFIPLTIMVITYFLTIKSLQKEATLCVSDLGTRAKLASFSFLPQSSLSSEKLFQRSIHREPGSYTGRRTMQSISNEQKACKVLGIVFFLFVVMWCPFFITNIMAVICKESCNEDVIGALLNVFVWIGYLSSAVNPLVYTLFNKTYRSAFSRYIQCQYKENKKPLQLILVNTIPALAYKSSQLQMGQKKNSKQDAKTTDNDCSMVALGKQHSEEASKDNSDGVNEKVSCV
Outline: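 CHO cells stably expressing human HTR2A were plated for 18 h at 37 C, then loaded with calcium dye for 1 h. Compounds were preincubated 5 min at room temperature before DOI (4 nM solution) was added. Kinetic fluorescence was read for 3 min.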

[8] = target: 5-hydroxytryptamine receptor 2A (Homo sapiens) (UniProt P28223); experiment: 5-hydroxytryptamine receptor 2A (HTR2A) small molecule agonists, cell-based qHTS assay (AID 1963587); note: nearly all actives have a fitted effect of over 30% in size
Outline: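 Kinetic calcium-flux fluorescence (2 min, 1 sec intervals) after compound addition in agonist mode. HTR2A-CHO cells were cultured 18 h, then dye-loaded 1 h at 37 C.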

[9] = target: Muscarinic acetylcholine receptor M1 (Homo sapiens) (UniProt P11229); experiment: Cholinergic receptor muscarinic 1 (CHRM1) small molecule antagonists, cell-based qHTS assay (AID 1963588); note: nearly all actives have a fitted effect of over 40% in size
Sequence of Muscarinic acetylcholine receptor M1 (Homo sapiens) (P11229 whole entry, looked up): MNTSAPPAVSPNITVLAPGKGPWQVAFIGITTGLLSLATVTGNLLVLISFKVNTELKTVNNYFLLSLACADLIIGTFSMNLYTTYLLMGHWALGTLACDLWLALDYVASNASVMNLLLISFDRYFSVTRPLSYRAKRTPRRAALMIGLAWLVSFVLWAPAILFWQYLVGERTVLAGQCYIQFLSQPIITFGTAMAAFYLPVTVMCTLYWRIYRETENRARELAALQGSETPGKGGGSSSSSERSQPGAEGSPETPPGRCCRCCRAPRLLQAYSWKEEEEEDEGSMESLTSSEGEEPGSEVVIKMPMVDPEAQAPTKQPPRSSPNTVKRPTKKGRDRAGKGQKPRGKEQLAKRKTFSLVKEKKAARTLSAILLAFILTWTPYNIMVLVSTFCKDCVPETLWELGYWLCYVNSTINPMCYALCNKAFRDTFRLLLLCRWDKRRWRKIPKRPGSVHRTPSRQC
Outline: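 Compounds were tested at 15 concentrations in three independent runs. Dye-loaded CHRM1-CHO cells were exposed 5 min at room temperature before stimulation by acetylcholine added at 50nM. Intracellular calcium was read kinetically on FDSS for 3 min.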

[10] = target: Muscarinic acetylcholine receptor M1 (Homo sapiens) (UniProt P11229); experiment: Cholinergic receptor muscarinic 1 (CHRM1) small molecule agonists, cell-based qHTS assay (AID 1963589); note: nearly all actives have a fitted effect of over 35% in size
Outline: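 Agonist-mode calcium-flux screen: compounds at 15 concentrations, three independent runs, were pin-transferred onto dye-loaded human CHRM1-CHO cells. Fluorescence was then recorded kinetically every second over minutes.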

[11] = cAMP Responsive Elements (CRE) small molecule agonists, cell-based qHTS assay (AID 1963590)
Outline: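 Agonist mode: compound added to CRE-bla HEK 293T cells (2,000/well, 18 h after plating) for 3 h at 37 C/5% CO2. Reporter activity detected via FRET beta-lactamase substrate, 2 h room-temperature loading.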

[12] = cAMP Responsive Elements (CRE) small molecule antagonists, cell-based qHTS assay (AID 1963591; active = well fitted inhibition curve with a large enough effect in the signal ratio in the repeat runs, not every such curve was filed as active; the % refers to the signal ratio)
Outline: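 Antagonist mode: compounds are added alongside the adenylyl cyclase activator NKH477 (0.25 uM final) to CRE-bla HEK293T cells for 3 h. LiveBLAzer FRET substrate, 2 h at room temperature, reports bla expression.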

[13] = target: Beta-2 adrenergic receptor (Homo sapiens) (UniProt P07550); experiment: Adrenergic beta2 receptor (ADRB2) small molecule antagonists, cell-based qHTS assay (AID 1963592); note: series mostly up to about 92 µM; nearly all actives have a fitted effect of over 50% in size
Sequence of Beta-2 adrenergic receptor (Homo sapiens) (P07550 whole entry, looked up): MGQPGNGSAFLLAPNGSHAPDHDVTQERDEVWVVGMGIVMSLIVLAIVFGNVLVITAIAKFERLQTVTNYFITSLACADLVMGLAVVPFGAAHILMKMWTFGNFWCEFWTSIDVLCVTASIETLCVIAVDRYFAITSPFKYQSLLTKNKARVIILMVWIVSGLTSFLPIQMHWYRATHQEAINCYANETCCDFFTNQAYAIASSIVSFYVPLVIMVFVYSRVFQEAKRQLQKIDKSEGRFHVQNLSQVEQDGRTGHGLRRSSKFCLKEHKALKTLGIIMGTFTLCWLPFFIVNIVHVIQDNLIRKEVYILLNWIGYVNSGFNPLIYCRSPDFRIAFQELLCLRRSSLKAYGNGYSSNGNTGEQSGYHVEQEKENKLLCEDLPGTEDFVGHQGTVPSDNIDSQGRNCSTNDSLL
Outline: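 Assay format: CHO-ADRB2 cells, 18-20hr seeding at 37C/5% CO2, then compound plus 1nM isoproterenol agonist mix for 0.5hr RT. Homogeneous time-resolved fluorescence cAMP detection after 1hr, expressed as 665/615 nm ratio.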

[14] = target: Beta-2 adrenergic receptor (Homo sapiens) (UniProt P07550); experiment: Adrenergic beta2 receptor (ADRB2) small molecule agonists, cell-based qHTS assay (AID 1963593);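 note: CHO cells stably overexpressing human ADRB2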
Outline: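 CHO cells stably over-expressing ADRB2 were plated overnight at 37C, then dosed with compounds plus a stimulation mix containing 100uM IBMX and 25uM Ro-20-1724 for 0.5hr at room temperature. cAMP was measured by HTRF competition, 1hr.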

[15] = target: D(2) dopamine receptor (Homo sapiens) (UniProt P14416); experiment: Dopamine D2 receptor (DRD2) small molecule agonists, cell-based qHTS assay (AID 1963594); note: nearly all actives have a fitted effect of over 35% in size
Sequence of D(2) dopamine receptor (Homo sapiens) (P14416 whole entry, looked up): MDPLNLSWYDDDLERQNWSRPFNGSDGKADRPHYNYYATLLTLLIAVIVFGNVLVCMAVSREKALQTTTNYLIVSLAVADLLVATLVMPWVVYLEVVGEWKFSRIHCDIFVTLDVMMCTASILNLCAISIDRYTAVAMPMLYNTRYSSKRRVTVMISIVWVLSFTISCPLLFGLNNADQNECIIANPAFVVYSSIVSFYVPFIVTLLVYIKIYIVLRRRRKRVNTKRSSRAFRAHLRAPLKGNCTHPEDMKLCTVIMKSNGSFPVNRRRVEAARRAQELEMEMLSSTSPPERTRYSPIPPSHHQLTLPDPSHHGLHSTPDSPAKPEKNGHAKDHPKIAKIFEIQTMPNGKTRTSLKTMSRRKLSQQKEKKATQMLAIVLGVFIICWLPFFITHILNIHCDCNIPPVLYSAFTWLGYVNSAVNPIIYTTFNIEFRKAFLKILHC
Outline: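 cAMP accumulation in DRD2-HEK293 cells measured by HTRF after 1 h detection; compounds added 10 min before NKH477 (200nM […]) forskolin-analogue stimulation, 30 min at room temperature, with Ro20-1724 present at 0.1 mM final.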

[16] = target: D(2) dopamine receptor (Homo sapiens) (UniProt P14416); experiment: Dopamine D2 receptor (DRD2) small molecule antagonists, cell-based qHTS assay (AID 1963595; active = well fitted inhibition curve with a large enough effect in the signal ratio in the repeat runs, with a control signal flat; the % refers to the signal ratio)
Outline: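 Antagonist mode in DRD2-HEK293 cells: after compound addition with 0.1 mM Ro20-1724, cells received quinpirole (12 nM) and NKH477 (200 nM) for 30 min at room temperature; HTRF cAMP read after 1 h detection.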

[17] = G protein-coupled receptor (GPCR) small molecule agonists, calcium flux assay: HEK293 wild type cell line counter screen (AID 1920065)
Outline: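 Calcium flux counter screen: compound added in agonist mode at 15 concentrations in triplicate to dye-loaded parental HEK293 cells. Fluorescence (480/540) read kinetically for 3 min; ATP served as positive control.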

[18] = p53 small molecule agonists, cell-based qHTS assay with human liver microsomes (AID 1963577)
Outline: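 Cells carrying a p53-responsive bla reporter were rested 5 h (37 C, 5% CO2) before compound transfer. Human liver microsomes plus NADPH, 0.5 mg/mL final apiece, supplied metabolism during the 16 h 37 C exposure.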

[19] = p53 small molecule agonists, cell-based qHTS assay with rat liver microsomes (AID 1963578)
Outline: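 Fluorescence from a beta-lactamase reporter under a p53 response element was measured after cells had been incubated 16 h at 37 C with test compound and rat liver microsomes plus NADPH (0.5 mg/mL final each).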

[20] = p53 small molecule agonists, cell-based qHTS assay (AID 1963582; active = well fitted activation curve with a large enough effect in the signal ratio in the repeat runs, not every such curve was filed as active; the % refers to the signal ratio)
Outline: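 Read-out is beta-lactamase FRET fluorescence after 2 h at room temperature with LiveBLAzer B/G substrate. p53 response element-bla cells were treated 16 h at 37 C with compounds in DMSO, added 5 h after seeding.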

Measured: Potency

CCCCCOC(C)=O
active: [2] 68.6 µM
not listed: [17] | [18] | [19] | [20]
inactive: all other assays above

CCc1ccc(C)nc1
not listed: [3] | [14]
inactive: all other assays above

N#CCN(CC#N)CCN(CC#N)CC#N
not listed: [3]
inactive: all other assays above

C1=Cc2ccccc2C1
not listed: [7] | [14] | [17]
inactive: all other assays above

CCCCCCCCCCCCCCO
not listed: [3] | [14]
inactive: all other assays above

CC(=O)[O][Al][O]C(C)=O
not listed: [3]
inactive: all other assays above

CCCCCCC(C)(C)C(=O)O
not listed: [3]
inactive: all other assays above
